According to PubChem BioAssay:
Measured potencies and affinities stand elsewhere. Calls of active or inactive are those of the source. No cut-off is given here; in the data, nearly all actives have IC50 up to about 0.91 µM.

Target: Calcium-dependent protein kinase 4 (Plasmodium falciparum (isolate 3D7)) (UniProt Q8IBS5)
Test: PfCDPK4 kinase inhibitors, biochemical, TCAMS library (AID 1159588)
Conditions: recombinant PfCDPK4, Kinase-Glo ATP depletion luminescence

Sequence of Calcium-dependent protein kinase 4 (Plasmodium falciparum (isolate 3D7)) (Q8IBS5 whole entry, looked up): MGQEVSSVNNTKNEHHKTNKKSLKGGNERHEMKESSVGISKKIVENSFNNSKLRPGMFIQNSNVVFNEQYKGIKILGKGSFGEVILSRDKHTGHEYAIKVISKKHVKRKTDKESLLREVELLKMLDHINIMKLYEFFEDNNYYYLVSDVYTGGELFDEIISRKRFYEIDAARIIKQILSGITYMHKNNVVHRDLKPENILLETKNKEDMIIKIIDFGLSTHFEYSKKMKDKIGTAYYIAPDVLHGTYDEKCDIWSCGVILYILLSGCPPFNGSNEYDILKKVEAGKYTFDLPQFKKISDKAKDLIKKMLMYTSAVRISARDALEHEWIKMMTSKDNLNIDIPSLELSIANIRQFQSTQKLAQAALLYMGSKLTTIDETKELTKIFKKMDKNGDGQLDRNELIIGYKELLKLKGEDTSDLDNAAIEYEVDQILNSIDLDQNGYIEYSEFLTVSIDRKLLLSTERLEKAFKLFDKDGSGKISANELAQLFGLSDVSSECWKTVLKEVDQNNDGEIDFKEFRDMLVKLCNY

Row | SMILES | outcome
1 | COc1ccc2nccc([C@@H](O)CN3CCC(NCc4cc5ccccc5o4)CC3)c2c1 | inactive
2 | Oc1ccc(-c2cncc(NCc3ccc(F)c(F)c3)c2)cc1 | inactive
3 | Cc1cc(C(=O)Nc2ccc3c(ccn3C3CCCN(Cc4ccc(C(F)(F)F)cc4F)CC3)c2)no1 (centres undefined) | inactive
4 | O=C(Nc1nc(-c2ccccn2)cs1)c1ccc(S(=O)(=O)N2CCc3ccccc32)cc1 | inactive
5 | Cc1cc(NC2CCCC2)nc(Nc2ccccc2F)n1 | inactive
6 | COc1ccc2nccc([C@@H](O)CN3CCC(NCCOc4cc(F)cc(F)c4)CC3)c2c1 | inactive
7 | CN1CCCN(Cc2cccc(-c3cccc(NS(=O)(=O)c4cccc5cccnc45)c3)c2)CC1 | inactive
8 | Cc1nc(-c2cccc(Nc3nccc(NCC(O)c4ccccc4C)n3)c2)cs1 (centres undefined) | inactive
9 | N#Cc1cccc(Nc2nccc(NCC(O)c3ccccc3C(F)(F)F)n2)c1 (centres undefined) | inactive
10 | CCCCNCc1ccc(-c2nc(CN(Cc3ccc(Cl)c(Cl)c3)C(=O)CN(C)C)cs2)cc1 | inactive
11 | COc1cc2nc(NCC3CCN(c4nc(N)c5cc(OC)c(OC)cc5n4)CC3)nc(N)c2cc1OC | inactive
12 | CN1CCC(NCc2ccc(-c3ccc(S(=O)(=O)NCc4ccccc4)c(F)c3)cc2)CC1 | inactive
13 | O=C(Nc1cccc(-c2csc(-c3ccccc3)n2)c1)c1cccs1 | inactive
14 | CC(C)(C)Nc1cc(C2CC2)nc(-c2ccccn2)n1 | inactive
15 | CCOc1ccc(C=CC(=O)Nc2ccc3nc(N4CCOCC4)cc(C)c3c2)cc1OC | inactive
16 | COC(=O)c1cccc(OCCNC2CCN(C[C@H](O)c3ccnc4ccc(OC)cc34)CC2)c1 | inactive
17 | Cc1noc(C)c1-c1cccc(CNCc2ccc(-c3ccc(-c4nc5ccccc5[nH]4)s3)cc2)c1 | inactive
18 | N=C(N)CCN(Cc1ccc(Cl)cc1)c1ccc(Cl)cc1 | inactive
19 | COc1ccc2c(NN=Cc3ccccc3F)ccnc2c1 | inactive
20 | FC(F)(F)c1ccc2nc(-c3ccc(-c4cccc(CNCc5ccccc5)c4)s3)[nH]c2c1 | inactive

Row | SMILES | outcome
21 | O=[N+]([O-])c1cc(C(c2ccc(O)c([N+](=O)[O-])c2)C(Cl)(Cl)Cl)ccc1O | inactive
22 | N#Cc1ccc2c(c1)CCN(CCC1CCC(NC(=O)/C=C/c3cnc4ccccc4c3)CC1)CC2 (centres undefined) | inactive
23 | Cn1c(NC(=O)C2CCC(CNC(=O)c3ccc(O)c(-c4cccc([N+](=O)[O-])c4)c3)CC2)nc2ccccc21 (centres undefined) | inactive
24 | Fc1cccc(CNc2ncc(-c3ccsc3)c(-c3nccs3)n2)c1 | inactive
25 | Cc1cc(N[C@@H](CC(C)C)C(=O)NCc2cccc(F)c2)nc(Nc2ccccc2)n1 | inactive
26 | CCc1sc(N2CCN(C)CC2)nc1C(=O)NCCc1ccc(Cl)c(Cl)c1 | inactive
27 | COc1cc2nc(N3CCC(CCCC4CCNCC4)CC3)nc(NCc3ccccn3)c2cc1OC | inactive
28 | O=C(NC1CCN(Cc2ccccc2O)C1)c1ccc(Cl)c(Cl)c1 (centres undefined) | inactive
29 | CNC(=O)/C=C/c1cc(NC(=O)Nc2cc(C)nc3c(F)cccc23)ccc1OC | inactive
30 | CCc1ccc(NC(=O)c2ccc(CN3CCCN(Cc4cccc(O)c4)CC3)cc2)cc1 | inactive
31 | CC(C)c1sc(-c2ccc(C(C)(C)C)cc2)nc1C(=O)NCCCN1CCCC1=O | inactive
32 | NC(N)=Nc1nc(-c2cccc(NC(=O)Cc3ccccc3)c2)cs1 | inactive
33 | O=C(NCCc1ccccc1)N(Cc1ccccc1-c1cccc(CNCc2ccc3c(c2)OCO3)c1)C1CCN(Cc2ccccc2)CC1 | inactive
34 | CC(Oc1ccc(Cl)cc1)C(=O)N(C)C1CCN(CCCCCNC(=O)/C=C/c2ccc(Cl)c(Cl)c2)CC1 (centres undefined) | inactive
35 | CCOc1cc(C)ccc1C1CCN(CCCCNC(=O)c2cccc(-c3ccc(C(F)(F)F)cc3)c2)CC1 | inactive
36 | c1ccc(CNc2nc(NCCc3cnc[nH]3)nc(N3CCCC4CCCCC43)n2)cc1 (centres undefined) | inactive
37 | Cc1cc(NC(=O)c2ccsc2)ccc1OC1CCN(Cc2ccc(F)cc2)CC1 | inactive
38 | N=c1n(CCN2CCCCC2)c2ccccc2n1CC(O)c1cccc(Br)c1 (centres undefined) | inactive
39 | COc1cccc(C(=O)NCCOc2ccccc2)c1Oc1ccccc1 | inactive
